Compound activity as filed in PubChem BioAssay.
ATXN2 expr inh: ATXN2 expression inhibition; HEK-293 ATXN2-luciferase reporter, luminescence, 24 h; Potency, µM (doses to about 57 µM), for the others: at the top dose activity change, negative = inhibition, hits mostly inhibitors; 360,000 tested, 0.72% active; AID 1745845; note: % is set by controls: 0 for no effect and ±100 for the full control effect; nearly all actives have a fitted effect of over 55% in size
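qHTS (up to 57 uM final) was run with 24 h compound exposure of reporter cells at 37 °C. Each well was multiplexed: SteadyGlo luminescence measured ATXN2-luciferase expression after a fluorogenic Gly-Phe-AFC viability readout (25 uM final).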
Anesthetic bind: candidate novel general anesthetic via apoferritin binding; Potency, µM (series often up to 77.5 µM), for the others: at the highest dose activity change, negative = displacement, most hits filed as inhibitors; P02791; AID 485281; apoferritin/1-aminoanthracene competitive binding, fluorescence; 350,000 tested, 0.074% active; note: % is set by controls: 0 for no effect and ±100 for the full control effect; nearly all actives have a fitted effect of over 20% in size
Target sequence (P02791 2-175 limits assumed): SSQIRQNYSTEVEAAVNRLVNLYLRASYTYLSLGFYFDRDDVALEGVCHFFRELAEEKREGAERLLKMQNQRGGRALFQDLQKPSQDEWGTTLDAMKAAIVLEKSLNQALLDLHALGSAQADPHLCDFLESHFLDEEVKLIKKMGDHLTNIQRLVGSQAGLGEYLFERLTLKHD
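Horse-spleen apoferritin (10 uM) in 50% saturated 1-aminoanthracene in PBS was incubated 10 min at room temperature with compound. Fluorescence (ex 380, em 535 nm) was normalized to free and bound 1-AMA, with concentration-response fitted by a four-parameter Hill equation.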
HepG2 viability: kills HepG2 cells in TGF-b inhibitor counter-screen; HepG2 CAGA-GFP viability, ATP luminescence, 18 h; Potency, µM (highest dose often 46.1 µM), without a hit: at the highest dose activity change, negative = cytotoxicity, usual class: cytotoxic; 410,000 tested, 0.76% active
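CellTiter-Glo luminescence gave cytotoxicity after 18 hours at 37 degrees C. The cells were HepG2 CAGA-GFP in 1% FBS DMEM, stimulated with 500 pg/mL TGF-beta after compound addition. %Activity was normalised to no-cell wells (complete cell-killing) and DMSO (no toxicity), and curves were fitted and classified.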
ATXN viability: cell viability loss in ATXN counter-screen; AID 651635; S2 cells (HEK-293 line with an ATXN2-luciferase reporter) viability, CellTiter-Fluor protease fluorescence, 24 h; 400,000 tested, 0.49% active; Potency, µM (top dose mostly 56.7 µM), actives largely listed as cytotoxic; note: nearly all actives have a fitted effect of over 40% in size
TGFb inhibitor: TGF-b pathway inhibition; Potency, µM (titrated, usually from 46.1 µM), for inactives: at the top dose activity, negative = inhibition, hits mostly inhibitors; 410,000 tested, 1.2% active; HepG2 CAGA-GFP TGF-b/SMAD3 reporter, GFP fluorescence, 18 h; TGF-beta stimulated, 500 pg/mL final; note: % is set by controls: 0 for no effect and ±100 for the full control effect; nearly all actives have a fitted effect of over 65% in size
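Smad-responsive CAGA-GFP expression was quantified in HEPG2 cells exposed to compounds and 500 pg/mL final TGF-beta for 18 h at 37 degrees C; unstimulated wells defined full inhibition.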
The depositor's hits bear a star; i = inactive; ? = inconclusive; nt = not tested or not shown; ! = not confirmed by another sample. Shown are actives, neighbours in structure and some others; about 2.4% of the full set was active somewhere. Calls come from the whole dose curve; as a rule, active = well fitted curve in the direction sought with a large enough effect; inconclusive = small, poorly fitted or top-dose-only effect, or another doubt; inactive = no such curve, though single readings can be large; an effect the other way counts as inactive or inconclusive. Potency is the fitted concentration of half-maximal effect.

SMILES	ATXN2 expr inh	Anesthetic bind	HepG2 viability	ATXN viability	TGFb inhibitor
NC(N)=N/N=C/c1ccccc1	-24.1%	-4.7%	10.8%	?	11.4%
CN(C)CCN1CCN(c2cccc(Cl)c2)C1=O	17.1%	nt	nt	i	nt
COC/C=C/C1=CC2=CC(=O)C(C)(OC(=O)c3cnc4ccccc4n3)C(=O)C2=CN1Cc1ccc(OC)cc1 (stereo not given)	-13.8%	-14.2%	-4.0%	?	?
CCCC(=O)N(C)c1ccc(/C=C2\C=Cc3ccccc32)cc1	nt	nt	-53.4%	nt	-22.8%
CCOC(=O)c1ccc(N2C(=O)c3n[nH]c(C)c3C2c2ccccn2)cc1 (stereo not given)	-5.2%	-12.7%	-11.0%	i	-6.9%
Cc1c(C(=O)O)sc2nc(-c3cccs3)cc(C(F)(F)F)c12	-3.9%	1.9%	-16.3%	i	3.8%
COc1cc(CNc2cccc3[nH]c(C(F)(F)F)nc23)cc(OC)c1	nt	0.9%	-46.4%	i	12.6µM*
CCc1ccc(Nc2nnc(SCC(=O)Nc3sccc3C(N)=O)s2)cc1	1.0%	-22.8%	-1.9%	?	10µM*
COCCN(C(=O)COC(=O)Cc1cccc(OC)c1)c1c(N)n(CC(C)C)c(=O)[nH]c1=O	8.4%	nt	-4.5%	i	9.2%
Cc1ccccc1Nc1nc(N)c2ccccc2n1	-2.1%	?	11.2µM*	i	-8.6%
CCCCCCCCCC[n+]1cc(Br)cc(Br)c1	nt	nt	22.4µM*	nt	?
CCN(CC)CCNC(=O)c1ccc(NC(=O)c2cccc(S(=O)(=O)N3c4ccccc4CC3C)c2)cc1 (stereo not given)	?	-11.1%	10µM*	?	?
COc1ccc(C(=O)NC(Nc2ccc(C)cc2)C(Cl)(Cl)Cl)cc1 (stereo not given)	-19.7%	-6.1%	-6.5%	i	11.2µM*
CN(C)c1nc(Nc2ccc(F)cc2)nc(Oc2ccc(F)cc2)n1	nt	-7.0%	-20.9%	i	?
COc1ccccc1-c1cc2nc(-c3ccccc3)cc(N3CCN(C(=O)c4ccoc4)CC3)n2n1	?	nt	-29.7%	?	?
O=C(Nc1ccc(OC(F)F)c(Cl)c1)Nc1ccc2c(c1)OCO2	-11.9%	-11.4%	11.2µM*	?	?
CN(C)c1ccc(C(=C2c3ccccc3-c3ccccc32)c2ccc(N(C)C)cc2)cc1	nt	nt	-0.2%	nt	5.5%
O=C(Nc1cnn(Cc2ccc(F)cc2)c1)C(c1ccccc1)c1ccccc1	-28.8%	-10.0%	-5.2%	i	12.6µM*
CCCCCCn1c(=O)n2n(c1=O)[C@@H]1CN(S(=O)(=O)c3ccc(C)cc3)C[C@]1(O)[C@@H](OC(=O)NCc1ccccc1F)C2	?	nt	7.94µM*	nt	12.6µM*
c1ccc(C2[C@H]3CN(Cc4cccnc4)[C@H](c4ccccc4)C34CC2(c2cccnc2)C4)cc1 (stereo not given in full)	-14.1%	-0.7%	-58.4%	?	14.1µM*
CCn1cnc2cc(NCc3ccc(N(C)C)cc3)ccc21	?	-5.9%	7.08µM*!	?	10µM*
CCc1ccc(S(=O)(=O)Nc2ccc(O)c3ccccc23)cc1	nt	1.7%	-103.8%	i	?
CC[N+]1(CC(=O)c2ccc(OC)cc2)CCCCC1	nt	nt	6.6%	nt	4.9%
CC[C@H](NC(=O)[C@H](C)NC)C(=O)N1C[C@@H](O)C[C@H]1Cc1c(-c2[nH]c3cc(F)ccc3c2C[C@H]2C[C@H](O)CN2C(=O)[C@H](CC)NC(=O)[C@H](C)NC)[nH]c2cc(F)ccc12	-6.0%	nt	nt	nt	nt
OCCSc1nc(-c2ccccc2)nc2ccc(F)cc12	nt	-18.3%	-17.5%	i	5.9%
Nc1nc(Nc2ccc(S(N)(=O)=O)cc2)nn1C(=O)c1c(F)cccc1F	12.2µM*	nt	nt	nt	nt
CCOC(=O)c1sc(NC(=O)c2cc(-c3ccc(C)cc3)nc3ccccc23)c(C#N)c1C	9.4%	-9.3%	-12.0%	i	?
Oc1ccc(C2=Cc3ccc(O)cc3OC2)cc1	101.6%	nt	nt	nt	nt
